In the supplement of paper PMC4723716:
± gives the uncertainty stated by the source. In all, about 9,900 compounds were measured (“viability index relative to DMSO control”: median about 1, lowest 2% from about 0.85 on). This is one part of a sample in which the lowest values are shown more often than they occur.

System: Plasmodium falciparum NF54 stage V gametocytes
Test: viability index relative to DMSO control (fraction); higher = less gametocyte killing
Conditions: 2.5 µM, incubation time: 72 h
Procedure, shortened: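 In 1,536-well plates, 10 µl of serum-free medium holding P. falciparum NF54 stage V gametocytes (0.75% gametocytemia, 1.25% hematocrit) received compound at 2.5 µM for 72 hr at 37°C in low oxygen. After one to two hours with 3 µl of 2.5 µM MitoTracker Red CMXRos containing 0.13% saponin, red particles of 20–70 µm2 were counted in a single field per well. Viability index is reported as the particle count over the plate mean of wells treated with solvent only.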

[1] = library set: Broad Institute DOS
[2] = library set: Broad Institute Blood Stage

| SMILES | viability index [1] | viability index [2] |
| --- | --- | --- |
| O=C(Cc1ccccc1)N1CC(=O)N2[C@H](CO)[C@H](c3ccc(C#Cc4ccccc4)cc3)[C@H]2C1 | – | 0.728 ± 0.097 |
| CCNC(=O)C[C@@H]1CC[C@H]2[C@@H](COC[C@H](O)CN2C(=O)c2ccccn2)O1 | 1.14 ± 0.062 | – |
| Cc1ccc(S(=O)(=O)Nc2ccc3c(c2)C(=O)N(C)[C@@H]2CC[C@H](CC(=O)NCCc4ccncc4)O[C@H]2CO3)cc1 | 1.04 ± 0.026 | – |
| COc1cccc(S(=O)(=O)N(C)C[C@@H]2OCc3ccccc3-c3c(n(C)c4ccccc34)C(=O)N([C@@H](C)CO)C[C@H]2C)c1 | 0.977 ± 0.016 | – |
| Cc1ccc(S(=O)(=O)N2CC[C@H]3[C@H](CO)Nc4ccc(-c5cccc(C(=O)N(C)C)c5)cc4[C@H]32)cc1 | 0.7 ± 0.018 | – |
| CCCC#Cc1cnc2c(c1)C(=O)N([C@@H](C)CO)C[C@@H](C)[C@@H](CN(C)C(=O)Nc1cc(F)ccc1F)O2 | 1.02 ± 0.012 | – |
| C/C=C/c1ccc([C@H]2[C@@H](CO)N(S(C)(=O)=O)[C@@H]2CN(C(C)=O)C(C)C)cc1 | 0.957 ± 0.06 | – |
| CCCC#Cc1cnc2c(c1)C(=O)N([C@@H](C)CO)C[C@@H](C)[C@H](CN(C)C(=O)Nc1cc(F)ccc1F)O2 | 1.05 ± 0.041 | – |
| C[C@H](CO)N1C[C@H](C)[C@H](CN(C)C(=O)Nc2ccc3c(c2)OCO3)Oc2c(NC(=O)c3nc4ccccc4s3)cccc2C1=O | 0.987 ± 0.021 | – |
| N#C[C@H]1[C@@H](c2ccc(-c3cccnc3)cc2)[C@@H](CO)N1C(=O)C1CCOCC1 | 1.07 ± 0.031 | – |
| O=C(C1CCC1)N1C[C@@H]2N[C@H](C1)[C@H]2c1ccc(/C=C/c2ccccc2)cc1 | 1.02 ± 0.042 | – |
| Cc1cccc(S(=O)(=O)N2CC[C@@H]3[C@@H](CO)Nc4ccc(-c5ccccc5F)cc4[C@@H]32)c1 | 1.18 ± 0.029 | – |
| COc1ccc2c3c([nH]c2c1)[C@H](CO)N(C[C@]31CCN(CC1)C(=O)Nc1ccccc1)S(C)(=O)=O | 0.121 ± 0.0032 | – |
| C/C=C/c1ccc([C@H]2[C@H]3CN(S(=O)(=O)c4ccccc4)CC(=O)N3[C@H]2CO)cc1 | 1.03 ± 0.034 | – |
| CC(C)(C)[S@@](=O)N1Cc2cc(C(=O)NCCc3ccncc3)nc(-c3cccc(-c4cccc(C#N)c4)c3)c2[C@H]1CCO | 1.06 ± 0.084 | – |
| N#C[C@@H]1N[C@H](CO)[C@H]1c1ccc(-c2cccc(F)c2)cc1 | 1.18 ± 0.088 | – |
| COc1ccccc1CN1C[C@@H](C)[C@H](OC)CN(C)C(=O)c2cc(NC(=O)Nc3ccccc3OC)ccc2OC[C@H]1C | 1.02 ± 0.091 | – |
| CC(C)(C)[S@@](=O)N1Cc2cc(C(=O)NCc3ccccc3F)nc(-c3cccc(-c4cncnc4)c3)c2[C@H]1CCO | 0.801 ± 0.1 | – |
| O=C(c1ccccc1F)N1CC(=O)N2[C@H](C1)[C@@H](c1ccc(-c3ccc(F)cc3)cc1)[C@@H]2CO | – | 0.86 ± 0.04 |
| COc1cccc(-c2ccc([C@@H]3[C@@H]4CN(S(=O)(=O)Cc5ccccc5)C[C@H]3N4)cc2)c1 | 0.808 ± 0.031 | – |
| N#C[C@H]1[C@@H](c2ccc(-c3cccc(F)c3)cc2)[C@H](CO)N1C(=O)NC1CCCC1 | 1.055 ± 0.0015 | – |
| Cc1ccc(S(=O)(=O)Nc2ccc3c(c2)C(=O)N([C@H](C)CO)C[C@H](C)[C@H](CN(C)S(=O)(=O)c2cccs2)OCCCC[C@H](C)O3)cc1 | 1.07 ± 0.14 | – |
| O=C(Nc1cccc(Cl)c1)N1C[C@H]2[C@@H](c3ccccc31)[C@@H](CO)N2Cc1cccnc1 | 1.06 ± 0.092 | – |

| SMILES | viability index [1] | viability index [2] |
| --- | --- | --- |
| COC(=O)C[C@H]1C[C@H]2c3cc(N)ccc3O[C@H]2[C@H](CO)O1 | 1.05 ± 0.0071 | – |
| Cc1ccccc1-c1ccc2c(c1)O[C@@H](CN(C)C(=O)Nc1ccc(C(F)(F)F)cc1)[C@@H](C)CN([C@@H](C)CO)S2(=O)=O | 0.838 ± 0.12 | – |
| CN(C)C(=O)c1cccc(-c2ccc3c(c2)[C@H]2[C@H](CCN2Cc2nccs2)[C@H](CO)N3)c1 | 0.818 ± 0.014 | – |
| COc1ccc(S(=O)(=O)Nc2ccc3c(c2)CC(=O)N([C@@H](C)CO)C[C@@H](C)[C@H](CN(C)Cc2ccc(C(=O)Nc4ccccc4N)cc2)O3)cc1 | 0.836 ± 0.077 | – |
| O=C(Cc1cccnc1)N1CC(=O)N2[C@H](CO)[C@@H](c3ccc(C4=CCCCC4)cc3)[C@H]2C1 | 0.9507 ± 0.0051 | – |
| Cc1noc(C)c1S(=O)(=O)Nc1ccc2c(c1)C(=O)N([C@H](C)CO)C[C@@H](C)[C@H](CN(C)Cc1ccc(C(=O)O)cc1)OCCCC[C@@H](C)O2 | 1.07 ± 0.12 | – |
| COc1ccccc1C#Cc1ccc([C@H]2[C@H](C#N)N(C(=O)C3CCC3)[C@H]2CO)cc1 | 1.02 ± 0.025 | – |
| O=C(C[C@@H]1CC[C@H]2NC[C@@H](O)COC[C@@H]2O1)NC1Cc2ccccc2C1 | 0.9847 ± 0.0032 | – |
| COc1ccccc1-c1cccc(-c2nc(C(=O)N3CCN(C)CC3)cc3c2[C@H](CCO)N([S@@](=O)C(C)(C)C)C3)c1 | 1.03 ± 0.032 | – |
| CCCC#Cc1ccc2c(c1)[C@@H]1[C@@H](CCN1S(=O)(=O)c1cccc(F)c1)[C@@H](CO)N2C | 1.12 ± 0.051 | – |
| O=C(C[C@H]1CC[C@@H]2[C@H](COC[C@@H](O)CN2CCc2ccccc2)O1)NCCCN1CCOCC1 | 1.07 ± 0.054 | – |
| OC[C@H]1[C@@H](c2ccc(C#Cc3ccccc3F)cc2)[C@H]2CN(CC3CCOCC3)CCCCN21 | 0.938 ± 0.011 | – |
| CCS(=O)(=O)Nc1ccc2c(c1)C(=O)N(C)[C@@H]1CC[C@H](CC(=O)N[C@@H]3CCN(Cc4ccccc4)C3)O[C@@H]1CO2 | 1.05 ± 0.04 | – |
| O=C(C[C@@H]1C[C@@H]2c3cc(NS(=O)(=O)c4ccc(F)cc4)ccc3O[C@@H]2[C@H](CO)O1)N1CCc2ccccc2C1 | 1.13 ± 0.069 | – |
| CCCC(=O)N1C[C@]2(CN(Cc3nccs3)C2)c2c([nH]c3cc(OC)ccc23)[C@@H]1CO | 1 ± 0.024 | – |
| Cc1ccccc1S(=O)(=O)Nc1ccc2c(c1)C(=O)N(C)[C@@H]1CC[C@H](CC(=O)O)O[C@@H]1CO2 | 1.01 ± 0.033 | – |
| COc1ccc(CN(C)C[C@@H]2OCc3cnnn3CCCC(=O)N([C@@H](C)CO)C[C@@H]2C)cc1 | 1.012 ± 0.0093 | – |
| CC(C)C[C@H]1COCc2cn(nn2)CC[C@@H](Cc2ccc(Cl)cc2)C(=O)N1 | 0.955 ± 0.036 | – |
| O=C(c1cnccn1)N1CC(=O)N2[C@H](C1)[C@@H](c1ccc(-c3cccc(F)c3)cc1)[C@@H]2CO | 1.02 ± 0.012 | – |
| Cc1ccccc1-c1ccc([C@H]2[C@H]3CN(S(C)(=O)=O)CC(=O)N3[C@H]2CO)cc1 | 0.975 ± 0.047 | – |
| C[C@H]1CN([C@@H](C)CO)C(=O)c2ccccc2-c2ccccc2CO[C@@H]1CN(C)Cc1ccccc1C(F)(F)F | 0.843 ± 0.028 | – |
| COc1ccc(NC(=O)N(C)C[C@H]2Oc3c(NC(=O)Nc4ccccc4)cccc3C(=O)N([C@@H](C)CO)C[C@H]2C)cc1 | – | 0.724 ± 0.05 |
| O=C(Nc1cccc(F)c1)N1CCCCN2[C@H](CO)[C@H](c3ccc(C#Cc4cccnc4)cc3)[C@H]2C1 | 0.848 ± 0.034 | – |

| SMILES | viability index [1] | viability index [2] |
| --- | --- | --- |
| O=C(Nc1cccc(F)c1)N1CCCCN2[C@@H](CO)[C@H](c3ccc(C#Cc4cccnc4)cc3)[C@@H]2C1 | 1.05 ± 0.075 | – |
| C[C@@H]1CN([C@@H](C)CO)C(=O)c2ccccc2-c2ccccc2CO[C@H]1CN(C)Cc1cccc(C(=O)O)c1 | 0.987 ± 0.016 | – |
| COc1cccc(C#Cc2ccc([C@@H]3[C@@H](C#N)N(C(=O)c4ccccn4)[C@H]3CO)cc2)c1 | 1.04 ± 0.029 | – |
| COc1ccc2c3c([C@H](CO)N(Cc4ccncc4)C[C@]33CN(C3)C(=O)C3CCCCC3)n(C)c2c1 | 1.03 ± 0.079 | – |
| COc1ccc(CN2C[C@H](O)COC[C@@H]3O[C@H](CC(=O)N(C)C)CC[C@H]32)cc1 | 1.08 ± 0.1 | – |
| N#Cc1cccc(-c2ccc3c(c2)[C@@H]2[C@@H](CCN2S(=O)(=O)c2ccc(F)cc2)[C@@H](CO)N3)c1 | 0.855 ± 0.011 | – |
| O=C(C[C@@H]1C=C[C@H](NC(=O)Nc2ccccc2F)[C@@H](CO)O1)NCc1ccc(-c2ccccc2)cc1 | 1.11 ± 0.14 | – |
| C[C@@H]1CN([C@H](C)CO)C(=O)CCCn2cc(nn2)CO[C@@H]1CN(C)Cc1ccccc1 | 0.986 ± 0.035 | – |
| O=C(C[C@H]1CC[C@H](NC(=O)C2CC2)[C@@H](CO)O1)Nc1ccccc1 | 0.981 ± 0.031 | – |
| CC(C)[C@H]1C(=O)N[C@H](c2cccc(Cl)c2)C/C=C/C[C@H](C)Oc2ccccc2C(=O)N1C.CC(C)[C@H]1C(=O)N[C@H](c2cccc(Cl)c2)C/C=C\C[C@H](C)Oc2ccccc2C(=O)N1C | 0.9865 ± 0.0032 | – |
| N#C[C@H]1[C@H](c2ccc(C#Cc3cccc(F)c3)cc2)[C@@H](CO)N1C(=O)C1CCOCC1 | 1.12 ± 0.025 | – |
| Cc1ccc(OC(=O)N(C)C[C@@H]2OCc3ccccc3-c3ccccc3C(=O)N([C@@H](C)CO)C[C@H]2C)cc1 | 0.88 ± 0.0063 | – |
| C[C@@H]1CN([C@H](C)CO)C(=O)c2cc(NC(=O)CCC(F)(F)F)ccc2O[C@@H](C)CCCCO[C@H]1CN(C)C(=O)Nc1cccc2ccccc12 | 1.08 ± 0.036 | – |
| CN1CCN(C(=O)C[C@H]2CC[C@@H]3[C@H](COC[C@H](O)CN3Cc3cccc(-c4ccncc4)c3)O2)CC1 | 1.08 ± 0.028 | – |
| COc1cccc(S(=O)(=O)N2CCCCN3[C@@H](CO)[C@H](c4ccc(C#CCC(C)C)cc4)[C@@H]3C2)c1 | 1.01 ± 0.053 | – |
| C[C@@H]1CN([C@@H](C)CO)C(=O)c2cc(/C=C/c3ccccc3)cnc2O[C@@H]1CN(C)S(=O)(=O)c1ccccc1F | 1.02 ± 0.059 | – |
| Cc1ccc(-c2ccccc2[C@H]2[C@@H](C#N)N(c3ncc(-c4ccccc4)s3)[C@H]2CO)cc1 | 0.985 ± 0.14 | – |
| COCc1cn(CC[C@H]2CC[C@@H](NC(=O)Nc3c(C)noc3C)[C@H](CO)O2)nn1 | 1.03 ± 0.051 | – |
| COc1ccccc1C#Cc1ccc([C@@H]2[C@H](CO)N3CCCCN(C(=O)C4CCC4)C[C@@H]23)cc1 | 0.967 ± 0.025 | – |
| O=C(C[C@H]1C[C@@H]2c3cc(NC(=O)Nc4ccccc4)ccc3O[C@@H]2[C@H](CO)O1)NCc1ccccc1 | 1.06 ± 0.03 | – |
| N#C[C@H]1[C@@H](c2ccccc2C2=CCCC2)[C@H](CO)N1C(=O)Cc1ccncc1 | 1.07 ± 0.13 | – |
